Measured values reported in the OligoGym collection.

Target: RANGAP1
Assay: pooled miR-30 sensor sort-seq; sequence = guide strand
Details: shRNA
Further: reference of the scale not given here.

Question: TAGGAAGGCAGAGACCACCTTC was tested. Which sensor-assay potency score (higher = more potent) did it give?
Answer: Its sensor-assay potency score (higher = more potent) is 0.359.

Question: With TTTCCGGTGACATTCGGTCAGA as the sequence, how does the sensor-assay potency score (higher = more potent) read?
Answer: The sensor-assay potency score (higher = more potent) was -1.19.

Question: TTCAACTCCGACTTCTTCTCTA was tested. Which sensor-assay potency score (higher = more potent) did it give?
Answer: The sensor-assay potency score (higher = more potent) was 0.789.

Question: TTAGGGTCCAGAATCTTCCGTG was tested. Which sensor-assay potency score (higher = more potent) did it give?
Answer: The sensor-assay potency score (higher = more potent) was 0.289.

Question: Which sensor-assay potency score (higher = more potent) does the source give for TTGAGTTTGAGGCTCTTGCCTT here?
Answer: The sensor-assay potency score (higher = more potent) was -0.514.

Question: For TTGGAGTTGAAGGACGAGGAGT, which sensor-assay potency score (higher = more potent) is on record?
Answer: Its sensor-assay potency score (higher = more potent) is -0.814.

Question: With TTGACCTTGTCTTCACTCTTGA as the sequence, how does the sensor-assay potency score (higher = more potent) read?
Answer: The sensor-assay potency score (higher = more potent) was 0.405.

Question: For AATCTCTTTAATCACATCTTTA, which sensor-assay potency score (higher = more potent) is on record?
Answer: The sensor-assay potency score (higher = more potent) was -1.26.

Target: RASGEF1A
Assay: as above
Details: shRNA

Question: TAGGTCTTGGTCAGGTCCCCTC was tested. Which sensor-assay potency score (higher = more potent) did it give?
Answer: The sensor-assay potency score (higher = more potent) was -1.

Question: For TTTTTCCATGTGGTTCTCGGGA, which sensor-assay potency score (higher = more potent) is on record?
Answer: The sensor-assay potency score (higher = more potent) was -0.794.

Question: Which sensor-assay potency score (higher = more potent) does the source give for AATCTTCTTGTCCTTCTCGAAA here?
Answer: Its sensor-assay potency score (higher = more potent) is -1.91.

Question: For TTCTTGTCCTTCTCGAAAGGAC, which sensor-assay potency score (higher = more potent) is on record?
Answer: The sensor-assay potency score (higher = more potent) was -0.791.

Question: With AAACTTGGCTGTCTTGACCTTG as the sequence, how does the sensor-assay potency score (higher = more potent) read?
Answer: The sensor-assay potency score (higher = more potent) was -0.781.

Question: How did the sensor-assay potency score (higher = more potent) turn out when AAGGTGAAGATGTACGTCCTAT was run?
Answer: Its sensor-assay potency score (higher = more potent) is 0.212.

Question: How did the sensor-assay potency score (higher = more potent) turn out when TTGCAGAAGTTGCTGGACGGGT was run?
Answer: The sensor-assay potency score (higher = more potent) was -0.613.

Question: With TTCAGGAGCTGCACGATCTTGG as the sequence, how does the sensor-assay potency score (higher = more potent) read?
Answer: Its sensor-assay potency score (higher = more potent) is -0.661.

Question: How did the sensor-assay potency score (higher = more potent) turn out when TGAAGAACTCCAACATGCGGGT was run?
Answer: Its sensor-assay potency score (higher = more potent) is -0.41.

Question: How did the sensor-assay potency score (higher = more potent) turn out when TGTTTCTTCTTCACCACCCGGC was run?
Answer: Its sensor-assay potency score (higher = more potent) is 0.377.

Question: TGAATCTTCTTGTCCTTCTCGA was tested. Which sensor-assay potency score (higher = more potent) did it give?
Answer: The sensor-assay potency score (higher = more potent) was 0.828.

Question: For ATGAAGAACTCCAACATGCGGG, which sensor-assay potency score (higher = more potent) is on record?
Answer: The sensor-assay potency score (higher = more potent) was -0.48.

Target: RASGEF1C
Assay: as above
Details: shRNA

Question: How did the sensor-assay potency score (higher = more potent) turn out when TTTCTCGGGGTAGTAGTCGGCT was run?
Answer: Its sensor-assay potency score (higher = more potent) is -0.879.

Question: For TCTCACTTTCGTAAGAAGCCAA, which sensor-assay potency score (higher = more potent) is on record?
Answer: The sensor-assay potency score (higher = more potent) was -0.537.

Question: Which sensor-assay potency score (higher = more potent) does the source give for TGAACCATTTCACATAAGCCTC here?
Answer: The sensor-assay potency score (higher = more potent) was -1.38.

Question: How did the sensor-assay potency score (higher = more potent) turn out when TTAGAGCTTTCCATCTTTCTTT was run?
Answer: The sensor-assay potency score (higher = more potent) was -0.12.

Question: Which sensor-assay potency score (higher = more potent) does the source give for TAGCACAGCCTGTTGAACCATT here?
Answer: The sensor-assay potency score (higher = more potent) was -1.09.

Question: For TGTAGTTGCAGAAATTCCCCGT, which sensor-assay potency score (higher = more potent) is on record?
Answer: Its sensor-assay potency score (higher = more potent) is 0.202.

Question: Which sensor-assay potency score (higher = more potent) does the source give for ATGAAGAACTCAATCACCTGGG here?
Answer: The sensor-assay potency score (higher = more potent) was 0.211.

Question: For TTTTTCTGTTTGGTTCTCTGGG, which sensor-assay potency score (higher = more potent) is on record?
Answer: Its sensor-assay potency score (higher = more potent) is 0.0788.

Question: Which sensor-assay potency score (higher = more potent) does the source give for TTCCACGTGGGTCAGCTGCTGG here?
Answer: The sensor-assay potency score (higher = more potent) was -1.01.

Question: With TTTTCTGTTTGGTTCTCTGGGC as the sequence, how does the sensor-assay potency score (higher = more potent) read?
Answer: Its sensor-assay potency score (higher = more potent) is -0.505.

Question: For ATGACAATCTTCTCTCGGCTGC, which sensor-assay potency score (higher = more potent) is on record?
Answer: The sensor-assay potency score (higher = more potent) was -0.296.

Question: With TTTCACATAAGCCTCCAGGTTG as the sequence, how does the sensor-assay potency score (higher = more potent) read?
Answer: Its sensor-assay potency score (higher = more potent) is -0.649.

Target: RASGRP2
Assay: as above
Details: shRNA

Question: How did the sensor-assay potency score (higher = more potent) turn out when TTTGCTGAGGATCATGAGCTGC was run?
Answer: The sensor-assay potency score (higher = more potent) was -0.888.

Question: How did the sensor-assay potency score (higher = more potent) turn out when TTGGTAGATGTGGAGCAGCTTG was run?
Answer: Its sensor-assay potency score (higher = more potent) is -1.27.

Question: For TAGTCCTGAAACAGGATCTTGC, which sensor-assay potency score (higher = more potent) is on record?
Answer: Its sensor-assay potency score (higher = more potent) is -0.808.

Question: With TACTGATCCAGAGACACCGTGA as the sequence, how does the sensor-assay potency score (higher = more potent) read?
Answer: Its sensor-assay potency score (higher = more potent) is 0.0565.

Question: For TTGTTGGTAGATGTGGAGCAGC, which sensor-assay potency score (higher = more potent) is on record?
Answer: The sensor-assay potency score (higher = more potent) was -1.12.

Question: For TCTATGTCGATTAGGCTGCTGT, which sensor-assay potency score (higher = more potent) is on record?
Answer: Its sensor-assay potency score (higher = more potent) is -0.615.

Question: With TTCTTGGTCTAGCAGAGCCTTC as the sequence, how does the sensor-assay potency score (higher = more potent) read?
Answer: Its sensor-assay potency score (higher = more potent) is -1.75.

Question: With TCAAACAACAGGGACATCTTGC as the sequence, how does the sensor-assay potency score (higher = more potent) read?
Answer: The sensor-assay potency score (higher = more potent) was -0.201.
